In PubChem BioAssay AID504845 (National Center for Advancing Translational Sciences (NCATS), 2011):
Where “and” joins values, the source holds several entries; their conditions need not be identical. Identical values can stand only once. About 150 (0.038%) of roughly 390,000 compounds were called active. A call without a number means that no potency is given here. Another 3% or so got no clear call; they are omitted. Calls come from the whole dose curve; as a rule, active = well fitted inhibition curve with a large enough effect; inconclusive = small, poorly fitted or top-dose-only effect; inactive = no such curve, though single readings can be large or run the other way. The full list was thinned out, with actives kept by preference. Some compounds were tested as several samples or in several runs, with calls that do not always agree.

Molecular target: Regulator of G-protein signaling 4 (Homo sapiens) (UniProt P49798)
Sequence (P49798 whole entry, looked up): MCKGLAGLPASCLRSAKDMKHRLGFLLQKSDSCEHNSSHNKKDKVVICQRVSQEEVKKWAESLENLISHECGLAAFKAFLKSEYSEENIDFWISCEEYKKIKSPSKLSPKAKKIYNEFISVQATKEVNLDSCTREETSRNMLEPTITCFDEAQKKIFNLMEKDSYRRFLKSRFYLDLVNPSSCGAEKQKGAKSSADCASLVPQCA
Assay: Inhibitors of Regulator of G Protein Signaling (RGS) 4: qHTS; note: nearly all actives have a fitted effect of over 75% in size
Details: Transcreener GDP fluorescence polarization, RGS4-accelerated GTP hydrolysis; series mostly up to 56.9 µM
Source text: G-protein-coupled receptors (GPCRs) are well-established targets for drug discovery and development. Members of the "regulator of G-protein signaling" (RGS)-protein superfamily have recently emerged as critical modulators of specific GPCR signaling pathways. […] Combining specific RGS domain inhibitors with existing GPCR agonists should potentiate cellular responses and could also increase the specificity of action of existing therapeutics. Small molecule modulators of RGS domain activity should also have clinical utility in inhibiting or potentiating the actions of endogenous GPCR agonists. In particular, the diversity of RGS proteins with highly localized and dynamically regulated distributions in the human brain makes this family of proteins attractive targets for pharmacotherapy of central nervous system (CNS) disorders such as Parkinson's disease, schizophrenia, and anxiety.
This assay was used to screen the NIH Molecular Libraries Small Molecule Repository (MLSMR) in order to identify a small molecule that inhibits RGS4.
NIH Chemical Genomics Center [NCGC]
NIH Molecular Libraries Probe Centers Network [MLPCN]
Assay Submitter (PI): David Siderovski, University of North Carolina Chapel Hill (School of Medicine)
Two microliters of 500nM (2x working concentration) is dispensed into black medium-binding solid-bottom Kalypsys plates. Then with the Kalypsys pintool 23nl of control and compounds are transferred; the control compound is […] CCG-4986 (working concentration). […] An initial fluorescent polarization read (620 nm/688 nm) is performed on the Envision before the plate is incubated for 90 minutes at 30 deg C at a relative humidity of 80%. The plate is once more centrifuged at 1000 RPM for 15 seconds and another Envision fluorescent polarization (620 nm/688 nm) read is carried out.
Potency is the fitted concentration of half-maximal effect.

Row | SMILES | Potency
1 | CC(=O)c1c(O)c(C)c(O)c(Cc2c(O)c3c(c(C(=O)/C=C/c4ccccc4)c2O)OC(C)(C)C=C3)c1O | inactive and 10.6 µM (active)
2 | CCCN(C/C=C/I)C1CCc2ccc(O)cc2C1 (stereo not drawn) | inactive
3 | CC(=O)OC1C([N+]2(C)CCCCC2)C[C@H]2C3CC[C@H]4C[C@H](OC(C)=O)C([N+]5(C)CCCCC5)CC4(C)C3CCC12C (stereo partly drawn) | inactive
